The results in this text go back to PubChem BioAssay AID738 (SRMLSC, 2007).

The inhibition is the change of the read-out against control, counted positive when it falls.

Molecules are shown by their SMILES. In all, about 98,000 compounds went through this assay and about 4,900 (5%) were called active. Cut-off read from the data, not from the text of the source: active = inhibition above about 30%; inactive = the rest. This excerpt belongs to a sample that is enriched for actives.

The assay can be described thus: yeast control strain growth suppression – counter-screen for post-Golgi transport modulator project, primary screen (AID 738). Conditions: efflux-deficient yeast background strain, growth absorbance A615, 16 h; at 10 µM; hits give high values.
Regarding `COCCNC(=O)c1onc(CSc2cccc(C)c2)c1C(=O)O`, the inhibition was -8.59% (inactive).
As to `COc1cnc(SCc2ccc(Cl)c(Cl)c2)nc1Cl`, the inhibition is 16.9% (inactive).
For the compound `O=C(CSc1nnnn1C1CCCC1)Nc1ccc2c(c1)OCCO2`, the inhibition is -2.44% (inactive).
To `Cc1ccc(C(=O)c2c(NC(=O)c3ccccc3)sc(C)c2C)cc1` belongs 4.53% (inactive); to `O=C(/C=C/c1ccco1)Nc1cccc(-c2nc3ccccc3[nH]2)c1`, 14.9% (inactive); to `OC(COc1cccc2ccccc12)CN1CCN(c2ccccn2)CC1` (centres undefined), -6.3% (inactive).
Next, `Clc1cccc(-c2nc3nc4ccccc4nc3n2Cc2ccco2)c1`: 32.4% (active); `Cc1cc(C)cc(OCc2nnc(SCC(=O)Nc3ccccc3)o2)c1`: -1.36% (inactive).
Next, `COc1ccc(-c2cc(C)nc3nc(N)nn23)cc1`: 5.75% (inactive); `Cc1ccc2cc(CCNC(=O)c3c(-c4ccccc4Cl)noc3C)c(=O)[nH]c2c1`: 9.09% (inactive).
In the case of `COC(=O)c1ccc(C(=O)Nc2cc(Cl)ccc2Cl)cc1NC(=O)c1ccccc1C`, the inhibition is 1.48% (inactive).
In the case of `CC(C)C(NS(=O)(=O)c1cccs1)C(=O)Nc1nc(C(C)(C)C)cs1` (centres undefined), the inhibition was 16.8% (inactive).
Consider `Cc1ccc(NC(=O)N2CCC(O)(c3cccnc3)CC2)cc1`, for which the inhibition was -0.9% (inactive).
For the compound `Cc1cccc(C(=O)Nc2ccccc2-c2nnn(CC(=O)Nc3ccc4c(c3)OCCO4)n2)c1`, the inhibition was 6.95% (inactive).
Turning to `O=C(CCC(=O)OCc1cccc(C(=O)Oc2ccccc2)c1)Nc1cccc2ccccc12`, the inhibition was 0.79% (inactive).
Consider `CCN(CC)c1ccc(NC(=O)c2ccc(Cl)nc2)cc1`, for which the inhibition is 17.1% (inactive).
To `O=C(CCn1c(=S)[nH]c2ccccc2c1=O)NCCCN1CCCC1=O` belongs 18.7% (inactive); to `O=C(Cn1cncn1)N/N=C/c1c2ccccc2cc2ccccc12`, -2.2% (inactive); to `COc1ccccc1N1CCN(C(=O)c2cc(-c3ccc(Br)cc3)on2)CC1`, 33.2% (active).
Regarding `CN1CCN(S(=O)(=O)c2ccc(N3CCN(S(=O)(=O)c4cccs4)CC3)nc2)CC1`, the inhibition was 4.14% (inactive).
To `CCC(=O)Nc1ccccc1N1CCN(S(C)(=O)=O)CC1` belongs 13.1% (inactive); to `Fc1ccccc1/C=C1\CCCC2=C1Nc1ncnn1C2c1ccccc1F` (centres undefined), 35.8% (active); to `O=c1cc(CSc2ccccn2)nc(N2CCN(c3ccccc3)CC2)[nH]1`, 8.73% (inactive).
With `CCCc1nc2ccccc2c(C(=O)OCc2nnc(-c3cc(OC)c(OC)c(OC)c3)o2)c1CC`, the inhibition is 3.36% (inactive).
`O=C(Nc1nccs1)C1CCN(S(=O)(=O)c2ccc(Cl)c(C(F)(F)F)c2)CC1`: the inhibition is 17.7% (inactive).
To `O=C(CSc1nc2ccccc2o1)N1c2ccccc2Sc2ccc(Cl)cc21` belongs 17% (inactive); to `O=C(CNS(=O)(=O)c1ccc(Br)s1)N1CCN(C(=O)c2ccco2)CC1`, -3.81% (inactive); to `COc1ccc2c(c1)CCc1c(C(=O)Nc3c(C)n(C)n(-c4ccccc4)c3=O)noc1-2`, 21% (inactive).
To `O=C(N/N=C\c1ccc(-c2ccc(Cl)c(Cl)c2)o1)C(=O)N1CCCC1` belongs -8.31% (inactive); to `O=C(Cn1cnc2ccccc2c1=O)NCC1COc2ccccc2O1` (centres undefined), -2.34% (inactive).
As for `CCC(=O)NNc1cc(=O)c2c(=O)n(C)c(=O)n(C)c2[nH]1`, the inhibition was 0% (inactive).
Turning to `COc1ccc(/C=C2\CCCC3C2=NN(C(=O)c2scnc2C)C3c2ccc(OC)cc2)cc1` (centres undefined), the inhibition is 9.28% (inactive).
Next, `CON(C)S(=O)(=O)c1ccc2c(c1)NC(=O)C1CCCN21` (centres undefined): -2.22% (inactive); `CC(C)c1cc(C(N)=O)c(NC(=O)c2cccc(COc3ccc(Br)cc3)c2)s1`: 15.8% (inactive).
Next, `CC(=O)Nc1ccccc1C(=O)C(=O)Nc1ccc(F)cc1`: 4.22% (inactive).
For the compound `CCN(CC)CCN1C(=O)C(=O)/C(=C(/O)c2cnn(-c3ccccc3)c2C)C1c1cccs1` (centres undefined), the inhibition was 10.5% (inactive).
To `CCOC(=O)C(=O)Nc1nc(-c2ccccc2)c(CC)s1` belongs -2.8% (inactive).
Next, `Cc1ccccc1NC(=O)c1ccccc1NS(=O)(=O)c1cccc2cccnc12`: 8.21% (inactive); `CCOc1ccc(Nc2nc(Cc3nnc(SCC(=O)NC4CCCC4)n3C)cs2)cc1`: 5.32% (inactive).
As to `CCCSc1nc2c(c(=O)[nH]c(=O)n2C)n1CCc1ccccc1`, the inhibition was 16.6% (inactive).
Next, `COc1ccc(-c2csc(N3CCN(Cc4ccc5c(c4)OCO5)CC3)n2)cc1`: -2.01% (inactive); `COc1ccc(OC)c(Nc2nc(-c3ccc(O)c(O)c3)cs2)c1`: 34.6% (active).
In the case of `Cc1noc(C)c1C(=O)N(CC(=O)NC1CCCC1)Cc1ccccc1F`, the inhibition was 2.95% (inactive).
On to `Cc1ccccc1OCC(=O)NCC(=O)OCC(=O)c1ccc2ccccc2c1`, for which the inhibition is 6.76% (inactive).
To `CSc1nc2ccccc2cc1/C=C(\C#N)c1ccc(Cl)cc1Cl` belongs 24.2% (inactive); to `COc1ccccc1N1CCN(Cc2ccc(OC)c3ccccc23)CC1`, 34.9% (active); to `O=C(c1ccccc1)C(Cn1cncn1)C(Sc1ccccc1)c1ccccc1` (centres undefined), 26.1% (inactive).
Next, `COc1ccc(Nc2nc(-c3ccccc3)cs2)cc1`: 6.6% (inactive).
Next, `Cc1ccc(SCc2cc(=O)[nH]c(N3CCCCC3)n2)cc1`: 7.96% (inactive); `Cc1ccccc1C(=O)N1CCC(C(=O)Nc2ccc(S(=O)(=O)N(C)C(C)C)cc2)CC1`: -2.28% (inactive); `Cc1n[nH]c(=S)n1/N=C/c1ccc(Br)o1`: 49.4% (active).
For the compound `Cc1c(C#N)c(NC(=O)c2ccccc2)n(Cc2ccccc2)c1C`, the inhibition is 8.33% (inactive).
Consider `O=C(Cc1ccc(F)cc1)NC1CCCC1`, for which the inhibition was 20.8% (inactive).
To `CCC(C)(C)n1nnnc1C(c1cccs1)N1CCN(Cc2ccccc2)CC1` (centres undefined) belongs 3.99% (inactive); to `COc1ccc(Cc2nnc(SCC(=O)c3cccc([N+](=O)[O-])c3)n2C)cc1`, 3.08% (inactive).
To `C=CCn1c(C)cc(C(=O)CN2C(=O)c3ccccc3C2=O)c1C` belongs 11.4% (inactive).
Next, `CCOc1ccc(-c2cn(S(=O)(=O)c3cccc4nsnc34)nc2N)cc1`: 53.9% (active); `O=C(Nc1ccccc1C(F)(F)F)c1cc(-c2ccc(O)cc2)on1`: 2.42% (inactive).
With `Cn1sc(NC(=O)c2ccccc2)nc1=O`, the inhibition was 4.34% (inactive).
Next, `CCOc1ccc(C(CCc2ccccc2)NC(=O)c2ccc(OC)c(OC)c2)cc1OCC` (centres undefined): -3.35% (inactive); `CC(=O)c1ccc2c(c1)c1ccccc1n2CC(C)C`: 23.7% (inactive); `Cc1ccccc1C(OCC(O)CN1CCCCC1CCO)c1ccccc1` (centres undefined): 30.4% (active).
To `O=C(NC1CCCCC1)N1CCc2[nH]c3ccccc3c2C1` belongs -9.69% (inactive).
Next, `O=C(CCc1ccccc1)NCc1cccnc1`: 6.95% (inactive); `COc1ccc(OC)c(NC(=O)CN2CCN(C(=O)c3ccco3)CC2)c1`: 12.4% (inactive).
For the compound `COc1ccccc1N1CCN(C(=O)c2cc3c(-c4ccc(Cl)cc4)nn(C)c3s2)CC1`, the inhibition was 16.3% (inactive).
To `Cc1ccc(C(=O)Nc2ccccc2C(=O)NC2CCCCC2)cc1S(=O)(=O)N1CCOCC1` belongs 36.2% (active); to `O=C(NCc1ccc2c(c1)OCO2)C12CC3CC(CC(C3)C1)C2`, 9.12% (inactive); to `CC(C)=CC(=O)Nc1nnc(-c2ccc(F)cc2)s1`, -0.29% (inactive).
Turning to `CCCSc1nc2c(c(=O)n(C)c(=O)n2C)n1Cc1ccc(C)cc1`, the inhibition was 51.8% (active).
Consider `CCOc1cc2[nH]c(=S)n(CCCN3CCCC3=O)c(=O)c2cc1OCC`, for which the inhibition is 35.1% (active).
Next, `COc1ccc(C(C#N)Nc2ccc(C)cc2)cc1` (centres undefined): 1.82% (inactive).
Turning to `Cc1ccc(C(=O)NNC(=O)OC(C)(C)C)c(Cl)c1`, the inhibition is -3.45% (inactive).
Turning to `CC(C)CC(=O)N1CCC(O)(CS(=O)(=O)Cc2ccccc2)CC1`, the inhibition is 12.7% (inactive).
To `Cn1cccc1C(=O)NC(=O)COC(=O)Cc1coc2ccc3ccccc3c12` belongs 33% (active).
Next, `CCOC(=O)N1CCN(C(=O)C2CCN(c3ncnc4c3sc3cccc(F)c34)CC2)CC1`: 2.07% (inactive); `CSc1ccc(C#N)cc1NC(=O)c1cccc(Cl)c1`: 15.8% (inactive); `COc1ccc(C2CC(c3ccc(C)cc3)Nc3ncnn32)cc1` (centres undefined): 0.32% (inactive).
Take `COc1ccc(C2Nc3ccccc3C(=O)N2Cc2ccccc2)cc1Cn1nnc2ccccc21` (centres undefined): the inhibition is 13.4% (inactive).
For the compound `COc1cc(C(O)c2nc3ccccc3n2C)cc(OC)c1OC` (centres undefined), the inhibition is 41.1% (active).
Regarding `CCOC(=O)C1Cn2c(nc3c(c2=O)C(C)(CC)Cc2ccccc2-3)S1` (centres undefined), the inhibition is 39.9% (active).
To `c1ccc(C2CCC(N3CCC(N4CCCCC4)CC3)CC2)cc1` (centres undefined) belongs 1.52% (inactive); to `CC(C)OC(=O)CN1C(=O)c2ccccc2C1=O`, 7.83% (inactive).
For `CCOC(=O)c1c(C2CC2)csc1NC(=O)CSCc1c(C)noc1C`, the inhibition is 23.3% (inactive).
For the compound `CCOC(=O)c1ccc(NC(=O)CSc2nnc(COc3ccccc3OC)n2C)cc1`, the inhibition was 12.5% (inactive).
To `COc1ccc(-c2cc(C(F)(F)F)nc(NCc3cccnc3)n2)cc1` belongs 26.7% (inactive); to `CCc1cc(C(c2ccccc2OC)N2CCOCC2)c(NC(=O)c2ccccc2)s1` (centres undefined), 14.6% (inactive); to `Cc1ccc(-c2nc(C)sc2CC(=O)O)cc1`, 6.8% (inactive).
With `O=C(CSCc1ccc(Br)cc1)Nc1ccc(S(=O)(=O)N2CCCCCC2)cc1`, the inhibition is 6.87% (inactive).
To `CC(CC(=O)Nc1cc(C(F)(F)F)ccc1Cl)c1ccccc1` (centres undefined) belongs 16% (inactive).
`CCCOc1ccc2c3c(c(=O)oc2c1OCCC)CCC3`: the inhibition was 36.1% (active).
Turning to `COc1ccc2[nH]c3ccc(OC)cc3c2c1`, the inhibition is 8.06% (inactive).
Next, `CS(=O)(=O)N(CC(=O)Nc1ccc(F)cc1F)c1cccc([N+](=O)[O-])c1`: -6.14% (inactive); `COc1ccc(C(C(=O)NCc2ccccc2)N(Cc2cccs2)C(=O)c2cnccn2)cc1` (centres undefined): 7.02% (inactive); `COc1ccc(N2CCN(Cc3cc(=O)oc4ccc5ccccc5c34)CC2)cc1`: 31% (active).
To `Cc1ccc(-c2nnc(C)c(N3CC(C)OC(C)C3)n2)cc1` (centres undefined) belongs 20.1% (inactive); to `CCCn1c(SCC(=O)Nc2c(C)cccc2C)nnc1C(C)C`, -4.88% (inactive).
On to `CCOc1cc(C2C(C(=O)OC)=CN(C3CCCC3)C=C2C(=O)OC)cc(Br)c1O`, for which the inhibition is 38.7% (active).
To `COC(=O)NC1(C(F)(F)F)NC(=O)N(C2CCCCC2)C1=O` (centres undefined) belongs -7.51% (inactive).
